CBX7 inh = inhibitors of human CBX7 binding to H3K27me3 peptide. AlphaScreen His6-CBX7 / biotin-H3K27me3 peptide binding; active compounds read low. AID 1224903. 66,000 compounds, 1.1% hits. normalised signal (fraction of DMSO) (concentration not given with the values); in the data active means normalised signal below about 0.5
Target sequence (O95931 whole entry, looked up): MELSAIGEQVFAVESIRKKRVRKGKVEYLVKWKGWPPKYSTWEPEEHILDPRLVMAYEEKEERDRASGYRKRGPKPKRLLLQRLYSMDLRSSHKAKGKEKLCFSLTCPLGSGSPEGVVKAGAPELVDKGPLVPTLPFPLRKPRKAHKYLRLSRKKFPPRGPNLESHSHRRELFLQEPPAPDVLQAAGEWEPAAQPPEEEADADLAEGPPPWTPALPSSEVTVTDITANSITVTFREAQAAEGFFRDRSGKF
* marks the source's active call; other numbers are inactive results. This excerpt belongs to a sample that is enriched for hits.

SMILES	CBX7 inh
CCCCN(CCCNC(=O)CN1C(=O)COc2ccc(C(C)(C)C)cc21)c1ccccc1	0.535
Cc1nnc(NC(=O)c2ccc(S(=O)(=O)N3CCC(C)CC3)cc2)o1	0.0279*
CCN1CCN(CCCNC(=O)COc2ccc3c(c2)C(=O)CC(C)(C)O3)CC1	0.453*
Cn1c(C(=O)NC2CCCC2)cc2sc(Cl)cc21	1.08
CCOc1ccccc1NC(=O)CSc1nccn1-c1ccc(Cl)cc1	0.314*
Fc1ccc(Nc2nc3nonc3n3nnnc23)cc1	1.04
CC(=O)N1CCc2cc(S(=O)(=O)NCCC(=O)Nc3ccc(C)cc3)ccc21	1.15
O=C(NCC1(c2ccccc2)CCOCC1)C(c1ccccc1)c1ccccc1	0.935
CCC1=Nc2cc(C(=O)NCC3CCCN3CC)ccc2Sc2ccc(Cl)cc21 (stereo unspecified)	0.746
O=C(NCc1ccccc1)C1CCN(S(=O)(=O)c2cccnc2)CC1	0.991
CCc1nnc(NC(=O)c2ccc(S(=O)(=O)N3CCc4ccccc4C3)cc2)o1	0.631
CCOc1ccc(NC(=O)[C@H](CCSC)N2Cc3ccccc3C2=O)cc1	0.839
O=c1c(-c2cc(Br)ccc2NCc2ccccc2)nc2ccccc2n1Cc1ccccc1	0.368*
Cc1ccc2c(c1)c(=O)c(C(=O)c1ccccc1)cn2Cc1ccccc1	0.62
CCCCN(CC)S(=O)(=O)c1ccc(C(=O)Nc2ccc(-c3nc4ccccc4[nH]3)cc2)cc1	0.976
CCc1ccc(CNC(=O)CCc2nc(-c3ccc(OC)cc3)no2)cc1	0.818
CCn1cnc2cc(NCc3ccc(Cl)cc3)ccc21	0.888
O=C(O)c1cccc(Nc2nc(-c3ccccc3)cs2)c1	1.02
O=C(Nc1nc(-c2ccccn2)cs1)c1cccc(Oc2ccccc2)c1	0.039*
CCOC(=O)c1cc2c(n(-c3ccc(OC)cc3)c1=O)CC(C)(C)CC2=O	1.12
CC1CCCCN1S(=O)(=O)c1ccc(C(=O)Nc2nc(-c3ccccn3)cs2)cc1 (stereo unspecified)	0.193*
CCCCN(CCCC)S(=O)(=O)c1ccc(C(=O)Nc2nc(-c3ccccn3)cs2)cc1	0.933
CCc1ccc(-c2csc(Nc3ncccn3)n2)cc1	1.11
CC(NC(=O)CSCc1cnn(-c2ccccc2)c1-n1cccc1)c1ccccc1 (stereo unspecified)	1.03
O=C(Nc1nc(-c2ccccn2)cs1)c1ccc(Oc2ccccc2)cc1	0.116*
SMILES	CBX7 inh
COc1cccc(NS(=O)(=O)c2cc(C(=O)O)ccc2NCc2ccc(F)cc2)c1	1.01
Cc1ccccc1NCc1nc2ccccc2n1Cc1ccccc1	0.415*
COc1cc2nc(/C=C\c3cccc(C(F)(F)F)c3)n(-c3ccc(C)c(C)c3)c(=O)c2cc1OC	1.03
COc1ccc(-c2cc3nc(C)c(CCC(=O)NCCCN4CCCC4)c(C)n3n2)c(OC)c1	1.38
CCCN(CCC)S(=O)(=O)c1ccc(C(=O)Nc2nnc(-c3cccs3)o2)cc1	0.931
CCc1nnc(NC(=O)c2cc(OC)c(OC)c(OC)c2)s1	0.994
CCc1nnc(NC(=O)c2ccc(S(=O)(=O)N(C)C)cc2)o1	0.0418*
CCCn1cnc2cc(NCc3ccc(OCC)cc3)ccc21	0.445*
CCN(CC)c1ccc(Nc2nc(-c3c(C)nc4cc(C)ccn34)cs2)cc1	0.235*
CCCNC(=O)C1CCCN(c2nnc(-n3cccc3)s2)C1 (stereo unspecified)	1.11
CCSc1nnc(-c2ccc3[nH]c(C)c(C)c3c2)n1-c1ccccc1	0.936
COc1ccccc1CNC(=O)CCc1c(C)nc2c(c(C)nn2-c2ccc(C)cc2)c1C	1.32
COC(=O)C(C)C1Sc2ccccc2N(Cc2ccccc2Cl)C1=O (stereo unspecified)	0.988
CCOC(=O)c1cnc2ccc(OC)cc2c1Nc1ccc(OC)cc1	0.578
O=C(Nc1nc(-c2ccc(F)cc2)cs1)c1ccc(Br)cc1	1.04
CCCCn1cnc2cc(NCc3ccc(Cl)cc3)ccc21	0.223*
CCOc1ccccc1-c1cc(C(=O)O)c2cc(Br)ccc2n1	0.878
Cc1cccc(Nc2nc(-c3ccccn3)cs2)c1	0.162*
COc1cc(OC)cc(-n2nc(C(=O)NCc3ccccc3OC)c3ccccc3c2=O)c1	0.987
CCOC(=O)c1cnc2ccc(F)cc2c1NCCc1ccccc1	1.26
COc1ccc(C2C(Oc3ccccc3C)C(=O)N2c2ccc(F)cc2)cc1OC (stereo unspecified)	1.05
O=S(=O)(Nc1cc(C(F)(F)F)cc(C(F)(F)F)c1)c1cccc2cccnc12	1.03
Cc1ccn2c(-c3csc(Nc4cccc(C(=O)O)c4)n3)c(C)nc2c1	0.79
Cc1cc(=O)c2ccc3oc4ccccc4c3c2[nH]1	0.96
O=C(NCCCn1ccnc1)c1cc(-c2ccc(Cl)c(Cl)c2)on1	0.892
SMILES	CBX7 inh
O=C(CCN1C(=O)c2cccnc2C1=O)Nc1cccc(F)c1	0.443*
CCOC(=O)c1cnc2ccc(OCC)cc2c1N1CCCC1	0.903
COc1ccc(-c2noc(-c3cc(-c4ccccc4)nc4ccccc34)n2)cc1	1.24
COc1ccc(-c2nnc(NC(=O)c3ccc(S(=O)(=O)N4CCCC(C)C4)cc3)o2)cc1 (stereo unspecified)	0.726
COc1ccc(Nc2cc(C(=O)N3CCN(Cc4ccccc4)CC3)c3ccccc3n2)c(OC)c1	0.643
COc1cc2c(cc1OC)C(C(=O)N1CCN(c3ccccn3)CC1)C(c1ccccc1F)N(C)C2=O (stereo unspecified)	0.921
CCOc1ccc(C2=C(Cl)C=C(c3ccccc3C)c3ccccc3O2)cc1	0.911
Cc1nc2ccccn2c1-c1csc(Nc2ccc(N(C)C)cc2)n1	0.466*
COc1ccc(NC(=O)c2c(NCc3cccnc3)sc3c2CCCC3)c(OC)c1	0.307*
CC(=O)c1cccc(Nc2nc(-c3c(C)nc4ncccn34)cs2)c1	0.851
CCOc1ccc(N(CC)S(=O)(=O)c2ccc3c(c2)CCC(=O)N3)cc1	1.04
Cc1nc2c(C(=O)NC3CCC(C)CC3)c[nH]n2c(=O)c1Cc1ccccc1F (stereo unspecified)	1.08
COc1ccc(-c2nnc(NC(=O)c3ccc(S(=O)(=O)N4CCC(C)CC4)cc3)o2)c(OC)c1	0.915
COc1ccc(Br)cc1CNC(=O)Cn1ncc2ccccc21	0.948
CCN(CC)CCCNC(=O)Cc1cn(C)c2ccccc12	0.975
COc1ccc(-c2nn(C)c3sc(C(=O)N4CCCC4)cc23)cc1OC	0.963
CCCCN(CC)S(=O)(=O)c1ccc(C(=O)Nc2c(C(=O)OCC)oc3ccccc23)cc1	1.1
O=C(c1ccc2c(c1)N(Cc1ccccc1)CCS2)N1CCc2ccccc21	0.813
COc1ccc(-c2csc(Nc3ccc(O)cc3)n2)cc1OC	0.773
O=C1CNC(c2ccccc2)=C2C=C(Br)C=CC2N1 (stereo unspecified)	1.04
O=C(c1ccc(NC2=NC3CS(=O)(=O)CC3S2)cc1)N1CCN(c2cccc(Cl)c2)CC1 (stereo unspecified)	0.868
CCN1CCN(c2oc(-c3ccccc3)nc2C#N)CC1	0.972
O=S(=O)(Nc1nccs1)c1ccc(Nc2nnc(-c3ccccc3)c3ccccc23)cc1	0.0457*
CCc1ccc2oc(-c3ccc(NC(=O)COc4ccc(C)cc4C)cc3)nc2c1	1.02
O=C(NCCCN1CCCC1=O)[C@@H](c1ccccc1)N1Cc2ccccc2C1=O	0.985
SMILES	CBX7 inh
Cc1nc2c(c(C)nn2-c2ccccc2)c(C)c1CCC(=O)N1CC(C)CC(C)C1 (stereo unspecified)	1.1
Cc1ccc(-c2ccc(=O)n(CC(=O)NCc3ccccc3Cl)n2)cc1	1.01
Cc1ccc(S(=O)(=O)c2nc(-c3ccccc3C)oc2N2CCCCCC2)cc1	0.9
CCCN1CCN(CCCNC(=O)COc2ccc3c(c2)C(=O)CC(C)(C)O3)CC1	0.523
CCc1ccc(CNC(=O)CN2N=C(c3ccc(Cl)cc3)CCC2=O)cc1	0.961
Cc1ccc(S(=O)(=O)c2nc(-c3ccccc3F)oc2N2CCCCC2)cc1	0.483*
CCN1CCCC1CNC(=O)c1cc(C)nn1-c1ccccc1 (stereo unspecified)	1.02
Cc1ccc2oc(-c3cccc(NC(=O)c4ncn[nH]4)c3)nc2c1	0.0761*
Cc1ccccc1Nc1c(-c2ccccn2)nc2ccc(Cl)cn12	0.959
CCOC(=O)CNC(=O)CN1C(=O)CC(c2ccc(OC)c(OC)c2)Sc2ccccc21 (stereo unspecified)	1.15
Cc1ccc2nc(-c3cccs3)c(NC(=O)c3ccc(Cl)cc3)n2c1	0.942
CCOc1ccccc1NC(=O)Cn1cnc2sc(C)cc2c1=O	1.04

High-throughput results deposited in PubChem BioAssay by Bradner/Qi Labs at DFCI.
